Data on eight compounds can be found in PubChem BioAssay (NCI).

Test systems include SR leukemia; RPMI-8226 leukemia; OVCAR-8 ovarian; OVCAR-5 ovarian; OVCAR-4 ovarian; SK-OV-3 ovarian; IGROV1 ovarian; OVCAR-3 ovarian; HS 578T breast; NCI/ADR-RES ovarian; T-47D breast; BT-549 breast; MDA-MB-435 melanoma; SW-620 colon; MCF7 breast; HCT-116 colon; HCC-2998 colon; KM12 colon.
What all share (assay): NCI-60 one-dose screen, 48 h (100 = growth as untreated, 0 = no growth, -100 = all killed)
Common to all, as to conditions: 10 µM unless noted

Compounds without any hit were thinned out: in the full panel of roughly 83,000, 20% have a hit.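 Single-dose data. Exposure time 48 hours. Values below 10 considered active.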 Values without a mark were called inactive. Calls of active or inactive are those of the source.

Turning to `CC(C)(C)OC(=O)N1C/C(=C\c2cccs2)C(=O)/C(=C/c2cccs2)C1`, the growth was 55.5% with SR leukemia; 55.4% with RPMI-8226 leukemia; 87.8% in the assay on OVCAR-8 ovarian; 109% in the assay on OVCAR-5 ovarian; 82.2% with OVCAR-4 ovarian; 90.1% in the assay with SK-OV-3 ovarian. Besides, the growth was 83% in the assay with IGROV1 ovarian; 104% in the assay with OVCAR-3 ovarian; 93.3% with HS 578T breast; 96.3% in the assay with NCI/ADR-RES ovarian; 82.5% in the assay on T-47D breast; 97.6% with BT-549 breast. Besides, the growth in the assay on MDA-MB-435 melanoma is 99.7%; in the assay on SW-620 colon it was 84.5%; in the assay with MCF7 breast, 39.1%; in the assay on HCT-116 colon, 63.5%; with HCC-2998 colon, 106%; in the assay on KM12 colon it was 97.2%.

With `O=S(=O)(NCCCNc1cc(-c2cn(-c3ccccc3)nc2-c2cccc(O)c2)ccn1)c1ccc(Br)cc1`, the growth in the assay with SR leukemia is -12.4% (active); in the assay with RPMI-8226 leukemia, 3.52% (active); in the assay on OVCAR-8 ovarian, 19.1%; in the assay on OVCAR-5 ovarian it was 23.4%; in the assay with OVCAR-4 ovarian, 37.4%; in the assay on SK-OV-3 ovarian, 20.7%. For the same compound, the growth in the assay on IGROV1 ovarian was 22.4%; with OVCAR-3 ovarian, 22%; in the assay on HS 578T breast it was -3.87% (active); in the assay on NCI/ADR-RES ovarian, 16.2%; with T-47D breast it was 12.5%; with BT-549 breast, 7.68% (active). In addition, the growth was 9.98% (active) with MDA-MB-435 melanoma; 10.7% in the assay with SW-620 colon; 7.31% (active) in the assay with MCF7 breast; 9.44% (active) with HCT-116 colon; -62.4% (active) with HCC-2998 colon; 7.88% (active) with KM12 colon.

With `O=S(=O)(NCCCNc1nccc(-c2c(-c3ccc(O)cc3)nc3sccn23)n1)c1ccc(F)cc1`, the growth with SR leukemia is 3.07% (active); in the assay with RPMI-8226 leukemia, -13% (active); in the assay on OVCAR-8 ovarian it was 14.2%; in the assay on OVCAR-5 ovarian, 14.4%; in the assay with OVCAR-4 ovarian it was 14.9%; with SK-OV-3 ovarian, -4.21% (active). Besides, the growth was 5.53% (active) in the assay with IGROV1 ovarian; 23% with OVCAR-3 ovarian; 11.5% with HS 578T breast; 48.9% in the assay on NCI/ADR-RES ovarian; -5.79% (active) in the assay with T-47D breast; 14% with BT-549 breast. The growth in the assay with MDA-MB-435 melanoma was -17.9% (active); in the assay on SW-620 colon it was 9.69% (active); in the assay with MCF7 breast it was 6.45% (active); with HCT-116 colon, -40% (active); in the assay with HCC-2998 colon it was -10.7% (active); with KM12 colon, 11.9%.

With `CN(C)CCCNC(=O)C(c1ccccc1)c1ccccc1`, the growth with SR leukemia was 105%; in the assay on RPMI-8226 leukemia, 101%; with OVCAR-8 ovarian, 102%; in the assay on OVCAR-5 ovarian, 111%; in the assay on OVCAR-4 ovarian, 118%; with SK-OV-3 ovarian, 112%. The growth is 117% in the assay on IGROV1 ovarian; 113% with OVCAR-3 ovarian; 110% in the assay with HS 578T breast; 97.7% with NCI/ADR-RES ovarian; 87.9% in the assay with T-47D breast; 106% in the assay with BT-549 breast. Moreover, the growth was 108% with MDA-MB-435 melanoma; 100% in the assay with SW-620 colon; 96.3% in the assay on MCF7 breast; 94.3% with HCT-116 colon; 99.1% in the assay on HCC-2998 colon; 111% with KM12 colon.

On to `C=CCOc1cccc(/C=C/C(=O)c2sc(Nc3cccnc3)nc2C)c1`, for which the growth with SR leukemia was 42.4%; in the assay with RPMI-8226 leukemia it was 23.1%; in the assay with OVCAR-8 ovarian, 52.6%; in the assay with OVCAR-5 ovarian, 108%; in the assay with OVCAR-4 ovarian, 69.5%; in the assay on SK-OV-3 ovarian, 88.5%. For the same compound, the growth is 62.9% in the assay on IGROV1 ovarian; 14.9% in the assay with OVCAR-3 ovarian; 99.9% in the assay on HS 578T breast; 50.2% in the assay on NCI/ADR-RES ovarian; 61.3% with T-47D breast; 44% in the assay on BT-549 breast. Moreover, the growth with MDA-MB-435 melanoma was 22.5%; in the assay with SW-620 colon it was 15.5%; with MCF7 breast, 19.1%; in the assay with HCT-116 colon, 20.3%; in the assay with HCC-2998 colon, 86.5%; in the assay on KM12 colon, 24%.

Regarding `O=C(/C=C/CN1CCOCC1)Nc1cc2c(Nc3cccc(Cl)c3F)ncnc2cc1OCCOC(F)F`, the growth in the assay on SR leukemia is 97.1%; in the assay with RPMI-8226 leukemia, 84.5%; in the assay on OVCAR-8 ovarian, 67.6%; in the assay with OVCAR-5 ovarian, 49.5%; in the assay on OVCAR-4 ovarian it was 82.4%; in the assay on SK-OV-3 ovarian, 9.17% (active). Besides, the growth with IGROV1 ovarian was 6.79% (active); in the assay on OVCAR-3 ovarian it was 68.3%; in the assay with HS 578T breast it was 64.9%; in the assay with NCI/ADR-RES ovarian, 60.9%; with T-47D breast, 15.1%; in the assay with BT-549 breast it was 86%. Moreover, the growth in the assay with MDA-MB-435 melanoma is 97.2%; in the assay on SW-620 colon, 90.7%; with MCF7 breast, 65.5%; in the assay with HCT-116 colon, 82.9%; in the assay with HCC-2998 colon, 86.2%; with KM12 colon it was 90.2%.

As for `O=C(/C=C/CN1CCCCC1)Nc1cc2c(Nc3ccc(F)c(Cl)c3F)ncnc2cc1OCCOC(F)F`, the growth is 11.5% in the assay on SR leukemia; 12.7% with RPMI-8226 leukemia; 19.5% in the assay with OVCAR-8 ovarian; 34.8% with OVCAR-5 ovarian; 12.9% in the assay with OVCAR-4 ovarian; -6.19% (active) with SK-OV-3 ovarian. Moreover, the growth in the assay on IGROV1 ovarian is -9.94% (active); with OVCAR-3 ovarian, 0.43% (active); with HS 578T breast, -7.08% (active); in the assay on NCI/ADR-RES ovarian, 9.16% (active); in the assay with T-47D breast, -1.83% (active); in the assay on BT-549 breast it was 18.3%. The growth is 8.14% (active) with MDA-MB-435 melanoma; 10.3% in the assay with SW-620 colon; 17.6% with MCF7 breast; 6.6% (active) with HCT-116 colon; 40.6% with HCC-2998 colon; 36.5% in the assay with KM12 colon.

`CCCCCCCN(CCCCCCC)C(=N)c1ccc(OC)c2ccccc12`: the growth with SR leukemia was -48.6% (active); in the assay on RPMI-8226 leukemia, -48.8% (active); in the assay on OVCAR-8 ovarian it was -66.3% (active); in the assay with OVCAR-5 ovarian, -82.4% (active); in the assay with OVCAR-4 ovarian, -98% (active); in the assay with SK-OV-3 ovarian it was -68.2% (active). In addition, the growth in the assay with IGROV1 ovarian was -73.5% (active); with OVCAR-3 ovarian, -94.6% (active); with HS 578T breast, -60.6% (active); in the assay with NCI/ADR-RES ovarian, -75.7% (active); in the assay with T-47D breast, -72.9% (active); in the assay on BT-549 breast it was -7.55% (active). Moreover, the growth in the assay with MDA-MB-435 melanoma is -98.7% (active); in the assay with SW-620 colon it was -89.1% (active); in the assay on MCF7 breast, -74.4% (active); in the assay on HCT-116 colon, -86.7% (active); in the assay with HCC-2998 colon it was -92.5% (active); in the assay on KM12 colon, -84.3% (active).
